From PubChem BioAssay
EWS-Fli block: EWS/Fli-driven NR0B1 reporter inhibitors, primary screen, A673 cells, NR0B1 luciferase, luminescence, MLPCN library; viability-normalised; inhibition, % at 12.6 µM; hit rate 0.67% among 350,000;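 active means mean inhibition of at least 50% after viability correction, with every replicate also passing that limit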;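 further: firefly luciferase signal divided by Alamar Blue viability fluorescence both relative to DMSO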
MITF TRPM1 inh: inhibitors of MITF-dependent TRPM1 promoter reporter, primary screen, cell-based, SK-MEL-5, single point, luciferase. SK-MEL-5 TRPM1 promoter luciferase, 24 h. inhibition, % at 12.5 µM. hit rate 0.83% among 330,000;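 active means mean inhibition across replicates of 60% or more, whatever share of single replicates reaches that level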
Shn3 3UTR inh: reduction of Shn3 3'UTR firefly luciferase signal, primary screen, Schnurri-3 inhibitor project, cell-based, Clone20 osteoblasts, set 2 | Clone20 osteoblast Shn3 3'UTR firefly luciferase, 24 h | inhibition, % at 12.5 µM | hit rate 0.52% among 360,000 | AID 588674, 2011;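 active means mean inhibition of at least 75% with every replicate also reaching 75%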;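 further: 0% = median of neutral control wells and 100% = pilot-screen positive control compound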
PAX8 reporter: inhibitors of PAX8-driven TPO luciferase reporter, primary screen, RMG-I cells, single concentration. SteadyGlo, 24 h. inhibition, % at 12.6 µM. hit rate 1.2% among 360,000. AID 652154, 2013;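 active means mean replicate inhibition at least 60% with every replicate also reaching 60%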;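 further: luciferase light reporting Pax8 driven TPO promoter activity; plate controls were median of neutral control wells for no effect and mitoxantrone controls for full effect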
Peg3 promoter: Peg3 promoter-driven luciferase inhibitors, primary screen, cell-based, HeLa, luciferase luminescence | hit rate 1.7% among 360,000 | inhibition, % at 20 µM | HeLa PEG-Prom luciferase reporter, overnight;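 active means inhibition of at least 50% at 20 µM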
ABHD5 PLIN5 PPI: ABHD5-PLIN5 interaction inhibitors, primary screen, cell lysate, split luciferase complementation, luminescence; Perilipin-5 (Homo sapiens) + 1-acylglycerol-3-phosphate O-acyltransferase ABHD5 (Homo …; Split G. princeps luciferase complementation, 4 h; inhibition, % at 4 µM; hit rate 0.78% among 360,000; AID 602281, 2012;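 active means inhibition above the mean inhibition across every tested compound plus 3 SD, cut at about 22% in these data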;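 further: 0% = DMSO only wells and the 100% control is not disclosed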
Target sequence (Q00G26 whole entry, looked up): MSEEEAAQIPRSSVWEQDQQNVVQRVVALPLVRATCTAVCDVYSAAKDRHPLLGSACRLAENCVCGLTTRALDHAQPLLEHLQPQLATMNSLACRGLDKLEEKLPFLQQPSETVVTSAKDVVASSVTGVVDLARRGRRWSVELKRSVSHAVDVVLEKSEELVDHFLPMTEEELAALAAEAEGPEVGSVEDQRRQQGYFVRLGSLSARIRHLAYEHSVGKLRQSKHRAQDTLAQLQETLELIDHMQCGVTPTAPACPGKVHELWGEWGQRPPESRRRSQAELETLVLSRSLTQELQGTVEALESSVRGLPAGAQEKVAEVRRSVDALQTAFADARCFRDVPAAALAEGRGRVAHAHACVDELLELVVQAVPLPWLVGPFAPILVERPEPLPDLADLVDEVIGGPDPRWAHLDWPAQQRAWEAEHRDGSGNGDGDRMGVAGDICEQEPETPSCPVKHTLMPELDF
Target sequence (Q8WTS1 whole entry, looked up): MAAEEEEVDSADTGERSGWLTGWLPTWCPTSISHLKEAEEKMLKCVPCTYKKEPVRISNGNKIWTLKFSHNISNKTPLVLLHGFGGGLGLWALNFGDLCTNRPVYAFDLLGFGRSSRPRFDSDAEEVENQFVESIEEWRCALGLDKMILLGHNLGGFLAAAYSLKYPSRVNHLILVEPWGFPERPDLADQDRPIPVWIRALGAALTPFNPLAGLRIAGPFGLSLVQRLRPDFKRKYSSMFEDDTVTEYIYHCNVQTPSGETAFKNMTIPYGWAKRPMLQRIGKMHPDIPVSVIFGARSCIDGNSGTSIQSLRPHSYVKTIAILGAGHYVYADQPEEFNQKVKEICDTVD
An asterisk follows results filed as active; nt = no result shown. Sampled rows, rich in hits. Any-hit rate of the full collection: about 3%.

SMILES	EWS-Fli block	MITF TRPM1 inh	Shn3 3UTR inh	PAX8 reporter	Peg3 promoter	ABHD5 PLIN5 PPI
CC(=NNC(=S)N1CC2CCC(CC2)C1)c1ccccn1	4.6	nt	86.5*	-16.7	-105.6	-8.7
O=C(Nc1ccncc1)c1cccc(S(=O)(=O)N2CCc3ccccc32)c1	32.2	18.4	91.3*	33.4	17.8	10.4
CCNC(=O)COc1cccc2ccccc12	nt	0.3	4.0	nt	6.3	2.0
Cc1ccc(CN2CCNC(=O)C2CC(=O)NCCCn2nnc3ccccc32)cc1 (stereo not drawn)	-9.0	nt	-0.8	-15.0	5.1	3.3
CCNS(=O)(=O)c1ccc(CCC(=O)Nc2cc(Cl)ccc2Oc2ccccc2)cc1	nt	25.0	57.9	nt	63.3*	0.4
C[C@@H]1CN([C@H](C)CO)C(=O)c2cc(NC(=O)Cn3cnnn3)ccc2O[C@H]1CN(C)C(=O)Nc1ccccc1	0.6	nt	nt	nt	nt	nt
O=C(C[C@@H]1CC[C@H]2[C@@H](COC[C@H](O)CN2Cc2ccc(Oc3ccccc3)cc2)O1)N1CCc2ccccc2C1	30.9	nt	nt	105.7*	nt	nt
O=C(C[C@H]1CC[C@H]2[C@@H](COC[C@@H](O)CN2Cc2ccc(Oc3ccccc3)cc2)O1)N1CCc2ccccc2C1	45.3	nt	nt	104.9*	nt	nt
CC(C)(CO)NCc1ccccc1OCC(=O)Nc1ccccc1	nt	11.4	-47.4	nt	-24.8	2.8
C[C@H](CO)N1C[C@H](C)[C@@H](CN(C)C(=O)Cc2ccccc2)OCc2ccccc2-c2c(n(C)c3ccccc23)C1=O	8.8	nt	nt	65.9*	nt	nt
COc1cc(NC(=O)c2cc3ccccc3cc2O)c(OC)cc1Cl	-10.2	28.7	43.5	72.0*	-6.8	-16.5
O=C(C[C@H]1CC[C@H](NC(=O)C2CCOCC2)[C@@H](CO)O1)NCC1CC1	nt	nt	nt	-0.6	nt	nt
COc1ccc(COc2cc(-c3cccc(OC)c3)nc3ccc(NC(=O)c4cccnc4)cc23)cc1	14.1	4.0	10.3	65.3*	54.0*	5.9
C[C@H](CO)N1C[C@H](C)[C@@H](CN(C)C(=O)Nc2ccccc2)Oc2ccc(NC(=O)Nc3ccccc3)cc2CC1=O	-1.1	nt	nt	7.5	nt	nt
C[C@@H]1CN([C@H](C)CO)C(=O)c2cc(NC(=O)NC3CCCCC3)ccc2O[C@@H](C)CCCCO[C@@H]1CN(C)C(=O)Nc1ccc(F)cc1	27.3	nt	nt	12.5	nt	nt
Cc1cc(/C=C2\SC(=S)N(C)C2=O)c(C)n1-c1ccc(O)cc1	74.7*	75.9*	-37.5	7.1	62.1*	14.0
CCCCNc1c(-c2ccc(OC)c(SC3CCCCC3)c2)nc2ccc(C)cn12	27.4	7.1	96.0*	37.9	97.9*	-12.6
O=[N+]([O-])c1ccccc1N=Nc1c(O)[nH]c2ccc(F)cc12	-77.1	-29.7	85.1*	33.5	-219.5	6.9
COc1ccc(Cc2[nH]n3c(=O)cc(C(C)C)nc3c2-c2ccccc2)cc1	35.3	22.8	60.3	34.9	52.2*	-6.8
Cc1noc(C)c1S(=O)(=O)N(C)C[C@@H]1Oc2ccc(NC(=O)CCCN(C)C)cc2C(=O)N([C@@H](C)CO)C[C@@H]1C	-10.6	nt	nt	nt	nt	nt
CC(C)C[C@H](N)c1nnc(S(=O)(=O)Cc2ccc(F)cc2)o1	nt	33.0	90.2*	nt	114.3*	31.1*
CCOC(=O)c1c2c(n(C)c1C)C(=O)C(=O)c1ccc(Br)cc1-2	nt	86.9*	94.1*	nt	101.0*	-18.8
CCN1CCN(Cc2ccc(NC(=O)c3ccc(C)c(NC(=O)c4ccc5n[nH]nc5c4)c3)cc2C(F)(F)F)CC1	1.6	29.0	-12.4	-6.2	-9.6	-1.6
O=C(OCC(=O)N1CCN(C(=O)c2ccco2)CC1)c1cccc(S(=O)(=O)N2CCc3ccccc32)c1	-4.5	49.9	31.6	100.6*	0.1	-2.4
COc1c(Cl)cc(Cl)cc1/C=N/NC(=O)c1nnn(-c2nonc2N)c1CN1CCC(C)CC1	-1.8	12.8	21.1	-19.3	-0.1	-6.1
SMILES	EWS-Fli block	MITF TRPM1 inh	Shn3 3UTR inh	PAX8 reporter	Peg3 promoter	ABHD5 PLIN5 PPI
O=C(CCCN1C(=O)/C(=C/c2ccccc2)SC1=S)Nc1cccc(O)c1	4.1	-8.6	-0.2	66.3*	78.0*	-0.2
C[C@@H]1CN([C@@H](C)CO)C(=O)c2cc(Br)cnc2O[C@@H]1CN(C)C(=O)C1CC1	-0.8	nt	nt	nt	nt	nt
CO[C@H]1CN(C)C(=O)c2cc(NC(C)=O)ccc2OC[C@@H](C)N(C(=O)c2cnccn2)C[C@@H]1C	5.9	nt	nt	-6.0	nt	nt
Cc1noc2ncnc(Sc3ccc(Br)cc3)c12	8.0	-16.9	44.3	-0.4	99.0*	8.0
C[n+]1c2n(c3ccccc31)N=C(c1ccc(-c3ccccc3)cc1)CS2	42.7	81.5*	72.3	95.7*	1.0	12.2
CC=Cc1ccc2n(c1=O)C[C@H]1[C@H](CO)[C@@H](C(=O)NCC)N(Cc3nccs3)[C@@H]21 (mixture of isomers)	-5.5	nt	nt	-11.1	nt	nt
CC(=NNC(=S)N1CC2CCC(CC2)C1)c1cnccn1	2.7	64.6*	83.7*	16.2	1.7	-1.2
COC(=O)C[C@H]1CC[C@H]2[C@@H](COC[C@H](O)CN2CCC(F)(F)F)O1	2.4	nt	nt	-4.8	nt	nt
CCOC(=O)N1CCN(Cc2ccc(O)c3ncccc23)CC1	11.2	nt	nt	31.1	nt	nt
CC(C)(C)OC(=O)NCc1ccc(NC(=O)c2nc[nH]c2C(=O)NCCCNC(=O)c2[nH]cnc2C(=O)Nc2ccc(CNC(=O)OC(C)(C)C)cc2)cc1	nt	29.7	9.3	nt	78.3*	-0.4
Cc1ccccc1N=CC=C1OC(C)(C)C(C)(C)O1	-0.7	-0.6	6.7	79.1*	-2.2	6.7
CCC(=O)N(CC(C)C)C[C@H]1[C@H](c2ccccc2)[C@@H](CO)N1C(=O)C1CCC1	30.2	nt	nt	-2.4	nt	nt
CO[C@H]1CN(C)C(=O)c2ccc(NC(=O)c3ccc(F)cc3)cc2OC[C@@H](C)N(C(=O)CN(C)C)C[C@H]1C	-2.6	nt	nt	nt	nt	nt
COc1ccc2c(c1)[C@H]1[C@H](CO2)[C@H](c2ccccc2)[C@]2(C)C(=O)Nc3ccc(C)cc3C(=O)N12	25.5	nt	-1.4	-6.3	15.6	4.5
CCOC(=O)c1cnc2ccc(C(=O)OC)cc2c1Nc1ccc(C(=O)O)cc1	8.5	8.9	3.2	103.8*	10.5	0.4
CCNC(=O)[C@H]1[C@H](CO)[C@H]2Cn3c(ccc(C4=CCCC4)c3=O)[C@H]2N1C(=O)C1CC1	-0.1	nt	nt	nt	nt	nt
CC(C)CC(=O)/C(=C\c1ccc(Cl)cc1Cl)n1cncn1	nt	86.1*	14.1	nt	104.7*	95.3*
